Reference: PubChem BioAssay (EPA / NIEHS)
Records with an inconclusive call do not appear. The source made the active and inactive calls. The calls were made as follows, unless noted: active = hit-call score of the fitted dose curve at least 0.9, where 1 is the maximum; inactive = score below 0.9.

Key:
[1] = ATG_PBREM_CIS: Attagene CIS-FACTORIAL HepG2 Assay for human Phenobarbital-responsive Enhancer Module (PBREM) (AID 2282955); settings: HepG2 PBREM cis-reporter, Attagene multiplexed transcription; actives raise or lower the signal
Summary of the method: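 HepG2 cells transiently transfected with multiple cis-regulated reporter transcription units; endogenous factor activity at the PBREM element measured as reporter mRNA 24 h after dosing, via RT-PCR and capillary electrophoresis of fluorescent fragments; bidirectional fitting versus DMSO.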

[2] = ATG_PPRE_CIS: Attagene CIS-FACTORIAL HepG2 Assay for human Peroxisome Proliferator-activated Response Element (PPRE) (AID 2282958); settings: HepG2 PPRE cis-element reporter, Attagene transcription factor profiling; actives raise or lower the signal
Summary of the method: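 HepG2 cells transiently transfected with multiplexed cis-element reporter units measure endogenous transcription factor activity. After 24 h compound exposure, reporter mRNA is quantified by RT-PCR, 6-FAM labeling, HpaI digestion and capillary electrophoresis; bidirectional fits are made against DMSO baseline.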

[3] = ATG_Sox_CIS: Attagene CIS-FACTORIAL HepG2 Assay for human SRY-box transcription factor (SOX) (AID 2282960); settings: HepG2 Attagene cis-factorial SOX reporter, mRNA; actives raise or lower the signal
Summary of the method: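 HepG2 cells transiently transfected with cis-element-driven multiple reporter transcription units, dosed 24 h; reporter mRNA measured by RT-PCR, FAM labelling, HpaI digestion and capillary electrophoresis. Bidirectional fit versus DMSO baseline.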

[4] = molecular target: Transcription factor Sp1 (Homo sapiens) (UniProt P08047); assay: ATG_Sp1_CIS: Attagene CIS-FACTORIAL HepG2 Assay for human Specificity Protein 1 (Sp1) (AID 2282961); settings: HepG2 Sp1 cis-reporter transcription, actives raise or lower the signal
Chain of Transcription factor Sp1 (Homo sapiens) (P08047 whole entry, looked up): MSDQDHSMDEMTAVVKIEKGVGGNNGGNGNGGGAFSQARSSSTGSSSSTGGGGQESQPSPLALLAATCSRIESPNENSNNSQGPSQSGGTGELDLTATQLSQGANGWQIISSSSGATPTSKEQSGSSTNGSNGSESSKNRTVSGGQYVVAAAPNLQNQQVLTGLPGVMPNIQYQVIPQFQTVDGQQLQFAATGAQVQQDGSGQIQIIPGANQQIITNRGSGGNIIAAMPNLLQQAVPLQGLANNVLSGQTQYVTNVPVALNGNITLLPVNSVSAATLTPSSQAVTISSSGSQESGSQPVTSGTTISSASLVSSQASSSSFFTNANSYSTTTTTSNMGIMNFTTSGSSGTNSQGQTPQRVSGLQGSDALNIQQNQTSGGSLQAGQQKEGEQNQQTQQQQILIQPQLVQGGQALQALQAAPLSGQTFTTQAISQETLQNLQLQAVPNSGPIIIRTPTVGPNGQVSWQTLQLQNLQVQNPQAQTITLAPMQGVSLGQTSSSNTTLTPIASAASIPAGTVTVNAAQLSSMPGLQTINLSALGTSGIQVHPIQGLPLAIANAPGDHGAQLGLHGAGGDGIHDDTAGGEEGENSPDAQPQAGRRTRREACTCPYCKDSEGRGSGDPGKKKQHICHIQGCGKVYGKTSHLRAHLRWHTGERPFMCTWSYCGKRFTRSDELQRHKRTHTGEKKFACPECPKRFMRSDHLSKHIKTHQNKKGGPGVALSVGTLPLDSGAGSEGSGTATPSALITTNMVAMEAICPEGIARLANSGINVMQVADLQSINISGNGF
Summary of the method: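 HepG2 cells transiently transfected with multiple reporter transcription units driven by cis-regulatory elements; Sp1-responsive reporter mRNA measured 24 h after dosing by RT-PCR and capillary electrophoresis fluorescence, fitted bidirectionally against DMSO baseline.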

[5] = ATG_SREBP_CIS: Attagene CIS-FACTORIAL HepG2 Assay for human Sterol Regulatory Element Binding (SREBP) (AID 2282962); settings: HepG2 Attagene cis-factorial SREBP reporter, mRNA; actives raise or lower the signal
Summary of the method: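 mRNA induction of transfected cis-promoter reporters in HepG2 cells, 24 h post-dose. Detection: RT-PCR with 6-FAM-labelled products, HpaI digest, capillary electrophoresis. DMSO served as negative control and baseline.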

[6] = molecular target: Signal transducer and activator of transcription 3 (Homo sapiens) (UniProt P40763); assay: ATG_STAT3_CIS: Attagene CIS-FACTORIAL HepG2 Assay for human Signal Transducer and Activator of Transcription 3 (STAT3) (AID 2282963); settings: HepG2, Attagene cis-factorial STAT3 reporter transcription; actives raise or lower the signal
Chain of Signal transducer and activator of transcription 3 (Homo sapiens) (P40763 whole entry, looked up): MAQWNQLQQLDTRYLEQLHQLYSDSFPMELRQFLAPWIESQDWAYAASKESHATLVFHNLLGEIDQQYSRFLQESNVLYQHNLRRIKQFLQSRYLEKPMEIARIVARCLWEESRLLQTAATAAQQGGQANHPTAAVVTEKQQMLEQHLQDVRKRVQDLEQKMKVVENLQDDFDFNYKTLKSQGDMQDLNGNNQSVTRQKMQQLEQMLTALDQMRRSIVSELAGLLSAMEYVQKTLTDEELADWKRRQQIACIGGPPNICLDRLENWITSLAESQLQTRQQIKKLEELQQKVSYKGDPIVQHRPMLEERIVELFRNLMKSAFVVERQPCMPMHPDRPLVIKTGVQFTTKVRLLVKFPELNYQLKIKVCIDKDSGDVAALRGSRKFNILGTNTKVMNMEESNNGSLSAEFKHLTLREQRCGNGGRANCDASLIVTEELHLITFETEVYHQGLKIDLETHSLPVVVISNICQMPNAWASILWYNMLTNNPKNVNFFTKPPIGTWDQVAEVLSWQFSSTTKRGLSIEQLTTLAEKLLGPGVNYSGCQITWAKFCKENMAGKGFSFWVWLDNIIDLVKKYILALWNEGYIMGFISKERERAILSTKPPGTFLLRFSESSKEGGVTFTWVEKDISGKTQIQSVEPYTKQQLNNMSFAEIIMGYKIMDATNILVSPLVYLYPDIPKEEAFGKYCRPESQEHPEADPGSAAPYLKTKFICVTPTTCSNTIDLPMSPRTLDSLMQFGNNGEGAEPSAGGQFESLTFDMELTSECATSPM
Summary of the method: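 Endogenous STAT3-responsive cis-element activity was read in transiently transfected HepG2 cells after 24 h treatment. Reporter transcripts were quantified via RT-PCR and capillary electrophoresis, with DMSO as negative control and bidirectional curve fitting.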

[7] = ATG_TA_CIS: Attagene CIS-FACTORIAL HepG2 Assay for human TA Basal Promoter (AID 2282964); settings: HepG2 Attagene CIS-factorial TA basal promoter reporter; actives raise or lower the signal
Summary of the method: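 Background-control readout: TA basal promoter reporter mRNA, fitted in both directions relative to DMSO. Measured by RT-PCR and capillary electrophoresis 24 hours after treating HepG2 human liver cells transiently carrying multiplexed cis-regulated reporter constructs.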

[8] = ATG_TCF_b_cat_CIS: Attagene CIS-FACTORIAL HepG2 Assay for human T-Cell-Factor with beta-catenin (TCF/b-cat) (AID 2282965); settings: HepG2 TCF/beta-catenin cis-reporter transcription, actives raise or lower the signal
Summary of the method: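 Measured: reporter mRNA in HepG2 transiently transfected with cis-promoter reporter units, 24 h after chemical addition. Fitting was bidirectional, DMSO as negative control.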

[9] = ATG_TAL_CIS: Attagene CIS-FACTORIAL HepG2 Assay for human TAL Basal Promoter (AID 2282966); settings: HepG2 Attagene cis-factorial TAL promoter reporter; actives raise or lower the signal;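 also: background control endpoint measuring basal TAL promoter reporter mRNA not a specific factor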
Summary of the method: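 HepG2 cells transiently transfected with multiplexed cis-promoter reporter units, dosed 24 h. Reporter mRNA quantified by RT-PCR, 6-FAM labelling, HpaI digestion and capillary electrophoresis; TAL basal promoter serves as background control, fitted bidirectionally versus DMSO.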

[10] = ATG_TGFb_CIS: Attagene CIS-FACTORIAL HepG2 Assay for human Transforming Growth Factor (TGF) (AID 2282967); settings: HepG2 Attagene CIS TGFb reporter, mRNA transcription; actives raise or lower the signal
Summary of the method: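 Endogenous TGFB1-linked transcription factor activity read as reporter mRNA via RT-PCR and capillary electrophoresis, 24 h after dosing transiently transfected HepG2 cells. Gain or loss of signal fitted relative to DMSO.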

[11] = ATG_VDRE_CIS: Attagene CIS-FACTORIAL HepG2 Assay for human Vitamin D Receptor Element (VDRE) (AID 2282968); settings: HepG2 VDRE cis-reporter transcription, actives raise or lower the signal
Summary of the method: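 Reporter mRNA induction, quantified by capillary electrophoresis of fluorescently labelled RT-PCR products, was read 24 h after dosing HepG2 cells carrying transiently transfected cis-regulated reporter units; gain or loss relative to DMSO.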

[12] = molecular target: Estrogen receptor (Homo sapiens) (UniProt P03372); assay: ATG_ERa_TRANS: Attagene TRANS-FACTORIAL HepG2 Assay for human Estrogen Receptor alpha (ERa) (AID 2282970; active = hit-call score of the fitted dose curve at least 0.9, where 1 is the maximum); settings: HepG2 Attagene TRANS ERa GAL4 reporter, mRNA
Chain of Estrogen receptor (Homo sapiens) (P03372 whole entry, looked up, the tested form may be a part): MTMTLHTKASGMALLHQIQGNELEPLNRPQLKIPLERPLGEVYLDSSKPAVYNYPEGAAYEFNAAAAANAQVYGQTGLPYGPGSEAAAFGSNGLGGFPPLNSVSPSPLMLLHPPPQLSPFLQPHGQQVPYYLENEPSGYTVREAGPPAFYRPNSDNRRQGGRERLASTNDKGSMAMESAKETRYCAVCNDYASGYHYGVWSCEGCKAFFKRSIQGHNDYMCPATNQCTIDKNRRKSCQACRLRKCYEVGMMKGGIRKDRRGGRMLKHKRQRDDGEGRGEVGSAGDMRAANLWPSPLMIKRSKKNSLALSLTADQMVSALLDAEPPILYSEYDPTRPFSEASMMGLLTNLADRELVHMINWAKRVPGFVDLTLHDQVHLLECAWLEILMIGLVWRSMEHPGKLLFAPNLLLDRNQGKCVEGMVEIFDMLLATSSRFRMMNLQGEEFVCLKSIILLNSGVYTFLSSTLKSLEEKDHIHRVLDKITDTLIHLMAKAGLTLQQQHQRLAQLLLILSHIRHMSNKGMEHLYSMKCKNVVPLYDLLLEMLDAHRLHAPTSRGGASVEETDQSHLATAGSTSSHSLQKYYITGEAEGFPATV
Summary of the method: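 HepG2 cells transiently transfected with multiplexed GAL4-UAS reporter units read out chimeric NR-Gal4 activity. After 24 h compound exposure, reporter mRNA was quantified by RT-PCR, 6-FAM labeling, HpaI digestion and capillary electrophoresis, relative to DMSO.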

[13] = molecular target: Steroid hormone receptor ERR1 (Homo sapiens) (UniProt P11474); assay: ATG_ERRa_TRANS: Attagene TRANS-FACTORIAL HepG2 Assay for human Estrogen-Related Receptor alpha (ERRa) (AID 2282971; active = hit-call score of the fitted dose curve at least 0.9, where 1 is the maximum); settings: HepG2 Attagene TRANS reporter, ERRa transactivation
Chain of Steroid hormone receptor ERR1 (Homo sapiens) (P11474 whole entry, looked up, the tested form may be a part): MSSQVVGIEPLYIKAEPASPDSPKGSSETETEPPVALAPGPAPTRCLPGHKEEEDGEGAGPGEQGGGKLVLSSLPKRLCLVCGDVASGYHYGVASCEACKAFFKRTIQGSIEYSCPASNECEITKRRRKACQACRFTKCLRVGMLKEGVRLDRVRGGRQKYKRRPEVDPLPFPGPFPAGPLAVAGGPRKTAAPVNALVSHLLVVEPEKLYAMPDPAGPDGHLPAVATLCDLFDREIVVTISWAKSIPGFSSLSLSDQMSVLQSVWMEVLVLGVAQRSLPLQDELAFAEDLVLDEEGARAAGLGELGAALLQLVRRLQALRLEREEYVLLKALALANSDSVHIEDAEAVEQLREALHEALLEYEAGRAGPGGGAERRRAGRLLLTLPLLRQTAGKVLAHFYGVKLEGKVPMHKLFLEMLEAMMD
Summary of the method: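 HepG2 cells transiently transfected with GAL4-UAS reporter units and chimeric NR-Gal4 constructs; after 24 hour compound incubation, reporter mRNA quantified by RT-PCR, fluorescent labelling and capillary electrophoresis, gain of signal versus DMSO.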

[14] = molecular target: X-box-binding protein 1 (Homo sapiens) (UniProt P17861); assay: ATG_Xbp1_CIS: Attagene CIS-FACTORIAL HepG2 Assay for human X-box Binding Protein 1 (XBP1) (AID 2282972); settings: HepG2 XBP1 cis-element reporter, Attagene multiplex; actives raise or lower the signal
Chain of X-box-binding protein 1 (Homo sapiens) (P17861 whole entry, looked up, the tested form may be a part): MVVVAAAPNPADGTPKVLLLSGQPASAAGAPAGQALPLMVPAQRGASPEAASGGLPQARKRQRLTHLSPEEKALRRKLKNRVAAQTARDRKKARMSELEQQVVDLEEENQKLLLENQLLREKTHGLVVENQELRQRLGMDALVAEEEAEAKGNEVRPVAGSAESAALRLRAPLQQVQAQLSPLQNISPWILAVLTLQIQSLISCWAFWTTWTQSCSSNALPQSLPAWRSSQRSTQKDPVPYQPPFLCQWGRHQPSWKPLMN
Summary of the method: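 Fluorescence-labelled cDNA fragments from reporter transcripts, separated by capillary electrophoresis, give the signal. Source: HepG2 cells transfected with promoter-driven reporter units, harvested 24 h post-dose. DMSO served as reference for bidirectional curve fitting.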

[15] = ATG_M_19_TRANS: Attagene TRANS-FACTORIAL HepG2 Assay for M19 Transcription Factor (Internal Marker) (AID 2282974; active = hit-call score of the fitted dose curve at least 0.9, where 1 is the maximum); settings: HepG2 Attagene TRANS-FACTORIAL M19 internal marker reporter
Summary of the method: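 HepG2 cells transiently transfected with multiple GAL4-UAS reporter transcription units were exposed to chemicals for 24 h. Reporter mRNA was read by RT-PCR, 6-FAM primer extension, HpaI digestion and capillary electrophoresis; gain of signal fitted relative to DMSO.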

[16] = molecular target: Nuclear receptor subfamily 1 group I member 3 (Homo sapiens) (UniProt Q14994); assay: ATG_CAR_TRANS: Attagene TRANS-FACTORIAL HepG2 Assay for human Constitutive Androstane Receptor (CAR) (AID 2282969; active = hit-call score of the fitted dose curve at least 0.9, where 1 is the maximum;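 also: activators raise reporter mRNA above DMSO so AC50 marks induction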); settings: HepG2 Attagene TRANS-FACTORIAL CAR reporter
Chain of Nuclear receptor subfamily 1 group I member 3 (Homo sapiens) (Q14994 whole entry, looked up, the tested form may be a part): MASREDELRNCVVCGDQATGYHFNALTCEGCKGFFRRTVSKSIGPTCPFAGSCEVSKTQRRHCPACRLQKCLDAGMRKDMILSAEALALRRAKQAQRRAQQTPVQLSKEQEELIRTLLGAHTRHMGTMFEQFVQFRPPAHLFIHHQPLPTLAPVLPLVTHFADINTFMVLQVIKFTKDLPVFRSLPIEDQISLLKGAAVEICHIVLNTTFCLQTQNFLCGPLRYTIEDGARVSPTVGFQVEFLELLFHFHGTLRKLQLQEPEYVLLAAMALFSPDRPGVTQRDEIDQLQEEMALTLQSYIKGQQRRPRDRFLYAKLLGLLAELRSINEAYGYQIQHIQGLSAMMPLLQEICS
Summary of the method: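 Readout is reporter mRNA induction, quantified by fluorescent primer extension and capillary electrophoresis after RT-PCR. Cells were HepG2 transiently carrying chimeric NR-Gal4 constructs with GAL4-UAS reporters, treated for 24 h; activity scored upward from DMSO.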

[17] = ATG_GAL4_TRANS: Attagene TRANS-FACTORIAL HepG2 Assay for GAL4 (Internal Marker) (AID 2282976; active = hit-call score of the fitted dose curve at least 0.9, where 1 is the maximum); settings: HepG2 Attagene TRANS GAL4 internal marker reporter
Summary of the method: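 Background-control readout: GAL4-UAS reporter transcript in transiently transfected HepG2 cells after 24 h compound exposure. Measured by RT-PCR, 6-FAM primer extension, HpaI digest and capillary electrophoresis; gain-of-signal fit versus DMSO.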

[18] = ATG_PXRE_CIS: Attagene CIS-FACTORIAL HepG2 Assay for human Pregnane X Receptor Element (PXRE) (AID 2282957); settings: HepG2 Attagene CIS-FACTORIAL PXRE reporter, mRNA; actives raise or lower the signal
Summary of the method: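 HepG2 cells transiently transfected with cis-element-driven multiplexed reporter units; after 24 h chemical exposure, reporter mRNA measured by RT-PCR, 6-FAM labelling, HpaI digestion and capillary electrophoresis. Bidirectional fitting relative to DMSO.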

[19] = ATG_RORE_CIS: Attagene CIS-FACTORIAL HepG2 Assay for human RAR-related Orphan Receptor Element (RORE) (AID 2282959); settings: HepG2 Attagene cis-factorial RORE reporter, mRNA; actives raise or lower the signal
Summary of the method: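 HepG2 cells transiently transfected with multiple cis-element reporter transcription units, exposed to chemical for 24 h. Reporter mRNA quantified by RT-PCR, 6-FAM primer-extension labeling, HpaI digestion and capillary electrophoresis; bidirectional fit versus DMSO baseline.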

[20] = molecular target: Paired box protein Pax-6 (Homo sapiens) (UniProt P26367); assay: ATG_Pax6_CIS: Attagene CIS-FACTORIAL HepG2 Assay for human Paired Box 6 (PAX6) (AID 2282956); settings: HepG2 CIS-FACTORIAL PAX6 reporter transcription, RNA readout; actives raise or lower the signal
Chain of Paired box protein Pax-6 (Homo sapiens) (P26367 whole entry, looked up): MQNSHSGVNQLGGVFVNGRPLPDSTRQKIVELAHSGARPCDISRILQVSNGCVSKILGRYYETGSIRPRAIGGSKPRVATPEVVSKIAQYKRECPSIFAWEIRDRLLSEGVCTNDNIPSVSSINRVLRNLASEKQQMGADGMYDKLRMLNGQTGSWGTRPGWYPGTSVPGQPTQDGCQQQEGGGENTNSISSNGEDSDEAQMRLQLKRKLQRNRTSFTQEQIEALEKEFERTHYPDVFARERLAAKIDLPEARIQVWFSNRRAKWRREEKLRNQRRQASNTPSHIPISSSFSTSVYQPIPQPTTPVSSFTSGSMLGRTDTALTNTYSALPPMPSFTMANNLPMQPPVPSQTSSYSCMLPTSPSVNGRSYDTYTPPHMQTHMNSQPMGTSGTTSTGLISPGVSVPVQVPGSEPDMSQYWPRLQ
Summary of the method: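 Multiplexed cis-reporter HepG2 system; 24 h treatment; reporter mRNA read by RT-PCR/CE fluorescence; bidirectional fit vs DMSO.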

CCCCCOC(=O)CCCCC
outcome [1]: inactive
outcome [2]: inactive
outcome [3]: inactive
outcome [4]: inactive
outcome [5]: inactive
outcome [6]: inactive
outcome [7]: inactive
outcome [8]: inactive
outcome [9]: inactive
outcome [10]: inactive
outcome [11]: inactive
outcome [12]: inactive
outcome [13]: inactive
outcome [14]: inactive
outcome [15]: inactive

COC(OC)(C(=O)c1ccccc1)c1ccccc1
AC50 [1]: 3.88 µM (active)
outcome [2]: inactive
outcome [3]: inactive
outcome [4]: inactive
outcome [6]: inactive
outcome [7]: inactive
outcome [8]: inactive
outcome [9]: inactive
AC50 [10]: 138 µM (active)
AC50 [11]: 5.89 µM (active)
outcome [16]: inactive
AC50 [12]: 0.817 µM (active)
outcome [13]: inactive
outcome [14]: inactive
outcome [15]: inactive
outcome [17]: inactive

CC(C)COC(=O)CC(C(=O)OCC(C)C)S(=O)(=O)O (stereo not drawn)
outcome [1]: inactive
AC50 [18]: 29.5 µM (active)
outcome [2]: inactive
outcome [19]: inactive
outcome [3]: inactive
outcome [5]: inactive
outcome [6]: inactive
outcome [7]: inactive
outcome [8]: inactive
outcome [9]: inactive
outcome [10]: inactive
outcome [11]: inactive
outcome [16]: inactive
outcome [14]: inactive
outcome [15]: inactive

COc1nccnc1CC(C)C
outcome [20]: inactive
outcome [18]: inactive
outcome [2]: inactive
outcome [19]: inactive
outcome [3]: inactive
outcome [4]: inactive
outcome [5]: inactive
outcome [6]: inactive
outcome [7]: inactive
outcome [8]: inactive
outcome [9]: inactive
outcome [10]: inactive
outcome [11]: inactive
outcome [12]: inactive
outcome [13]: inactive
outcome [14]: inactive
outcome [17]: inactive

CC(Cl)COP(=O)(OCC(C)Cl)OCC(C)Cl (stereo not drawn)
outcome [1]: inactive
AC50 [18]: 4.13 µM (active)
outcome [2]: inactive
outcome [19]: inactive
outcome [3]: inactive
outcome [5]: inactive
outcome [6]: inactive
outcome [7]: inactive
outcome [8]: inactive
outcome [9]: inactive
outcome [10]: inactive
AC50 [11]: 3.75 µM (active)
outcome [16]: inactive
outcome [12]: inactive
outcome [13]: inactive
outcome [14]: inactive
outcome [15]: inactive
outcome [17]: inactive

CC(C)C(=O)OCCc1ccccc1
outcome [20]: inactive
outcome [18]: inactive
outcome [2]: inactive
outcome [19]: inactive
outcome [3]: inactive
outcome [4]: inactive
outcome [5]: inactive
outcome [6]: inactive
outcome [7]: inactive
outcome [8]: inactive
outcome [9]: inactive
outcome [10]: inactive
outcome [11]: inactive
outcome [12]: inactive
outcome [14]: inactive
outcome [15]: inactive
outcome [17]: inactive

NC(=O)Nc1ccccc1
outcome [1]: inactive
outcome [18]: inactive
outcome [19]: inactive
outcome [3]: inactive
outcome [4]: inactive
outcome [6]: inactive
outcome [7]: inactive
outcome [8]: inactive
outcome [9]: inactive
outcome [10]: inactive
outcome [11]: inactive
outcome [13]: inactive
outcome [14]: inactive
outcome [15]: inactive

CCCCNS(=O)(=O)c1ccc(C)cc1
outcome [1]: inactive
outcome [2]: inactive
outcome [19]: inactive
outcome [3]: inactive
outcome [4]: inactive
outcome [5]: inactive
outcome [6]: inactive
outcome [7]: inactive
outcome [8]: inactive
outcome [9]: inactive
outcome [10]: inactive
outcome [12]: inactive
outcome [14]: inactive
outcome [15]: inactive

CCCCCCCCCCCCCC(=O)OC(C)C
outcome [20]: inactive
outcome [18]: inactive
outcome [2]: inactive
outcome [19]: inactive
outcome [3]: inactive
outcome [4]: inactive
outcome [5]: inactive
outcome [6]: inactive
outcome [7]: inactive
outcome [8]: inactive
outcome [9]: inactive
outcome [10]: inactive
outcome [11]: inactive
outcome [12]: inactive
outcome [14]: inactive
outcome [15]: inactive
outcome [17]: inactive
